Cycloheximide cs: counter-screen hit for Shiga toxin inhibitors, cycloheximide. cell reporter, cycloheximide protein synthesis inhibition counterscreen. AID 2314. max response, %. 300,000 tested, 12% active; in the data active means max response mostly above about 13%, no sharp cut-off; inactive means mostly below about 14%; further: read at 38.3 µM for the half of the compounds with a filed dose
FMDV inh: blocks foot and mouth disease virus. Potency, µM (doses to about 57.9 µM), most hits filed as inhibitors. FMDV antiviral cell-based qHTS. AID 1159524. 410,000 tested, 1.2% active; calls by dose curve; tested in HEK293T cells; further: read-out not given here; nearly all actives have a fitted effect of over 45% in size
Shiga toxin inh: Shiga toxin inhibition | Vero cells, Shiga toxin protein synthesis inhibition reporter | inhibition, % at 38.7 µM | AID 2315 | 290,000 tested, 9.2% active; in the data active means inhibition mostly above about 28%, no sharp cut-off; inactive means mostly below about 43%
Sm TGR inh: blocks Schistosoma mansoni thioredoxin glutathione reductase; 360,000 tested, 3% active; purified TGR, DTNB reduction, TNB absorbance 405 nm; Potency, µM (doses to about 114 µM), hits mostly inhibitors; Q962Y6; AID 485364; active means well fitted inhibition curve with a large enough effect; inconclusive means small, poorly fitted or top-dose-only effect; inactive means no such curve, though single readings can be large or run the other way; further: nearly all actives have a fitted effect of over 60% in size
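Kinetic colorimetric format: TGR-catalysed, NADPH-driven DTNB reduction monitored via TNB absorbance. Enzyme dispensed at 20 nM; compound exposure 15 min at room temperature before reaction start.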
Hits are given with their value; – = inactive; ? = inconclusive; · = no result given. The list is not random: actives were taken first. Their share in the collection is about 12%.

SMILES	Cycloheximide cs	FMDV inh	Shiga toxin inh	Sm TGR inh
Cc1sc2ncnc(NCc3cccs3)c2c1C	–	14µM	–	–
COC(=O)c1cccc(Nc2nc(-c3cccnc3)nc3ccccc23)c1	–	?	–	–
NC(=O)c1ccsc1NC(=O)c1ccc(S(=O)(=O)N2CCCC2)cc1	33	–	139	–
COc1ccc(-c2ccc(OC)cc2)cc1	34	–	–	–
O=C(Nc1nc2c(F)cc(F)cc2s1)c1ccco1	37	–	38	–
COC(=O)c1ccc(COC(=O)c2[nH]c(C)c(C(C)=O)c2C)o1	–	13µM	–	–
CO/N=C(\c1nonc1N)N1CCN(c2ccc(Cl)cc2[N+](=O)[O-])CC1	–	35.5µM	–	–
O=C(COc1ccc(Nc2ccccc2)cc1)Nc1ccncc1	·	?	·	44.7µM
COC(=O)c1ccc(Cl)cc1NC(=O)NCc1c(-n2cccc2)sc2c1CCCC2	·	–	·	–
Nc1ccc(-c2nnn(Cc3ccccc3)n2)cc1	·	–	·	·
O=C(NCCNC(=O)c1cc(OCC(F)(F)F)ccc1OCC(F)(F)F)Nc1ccc(Cl)cc1	28.1	–	–	–
CCS(=O)(=O)N1CCCC(C(=O)NCCOC)C1 (stereo not given)	·	–	·	–
CC(=O)c1c(C)[nH]c(C(=O)OCc2ccccc2)c1C	38	–	120	–
CCOC(=O)C(=O)N(CC)C1CCS(=O)(=O)C1 (stereo not given)	8.9	–	–	–
Cc1cccc(N=c2c([N+](=O)[O-])nn(-c3ccc(Cl)cc3)n2O)c1	20	–	–	–
COc1ccc(N2CCN(Cc3nc4c(c(=O)[nH]c(=O)n4C)n3Cc3ccccc3C)CC2)cc1	·	–	·	–
CCCC(=O)Nc1nnc(SCC(=O)N2CCCCC2)s1	–	–	–	–
COc1ccc(CCNC(=O)CSc2ccc(-c3ccco3)nn2)cc1	–	–	–	12.6µM
Cn1c(=O)n(C)c2cc(N3CCOCC3)c(NS(=O)(=O)c3ccc(Br)cc3)cc21	·	–	·	–
COC(=O)c1ccc(NC(=O)c2ccccc2C(=O)Nc2ccc(C(=O)OC)cc2)cc1	·	–	·	·
COc1ccccc1-c1ccc2ncnc(N3CCNCC3)c2c1	·	–	·	·
Cc1ccc(-c2nc(-c3ccncc3)no2)cc1	52	–	72	–
O=C(Nc1nccs1)c1ccc(-c2ccc(F)c(Cl)c2)o1	45	–	102	?
CCOc1ccccc1CN1CCc2nc(Nc3ccc4c(c3)OCCO4)ncc2C1	·	?	·	–
COc1cccc(/C=N/Nc2nc(-c3cccnc3)nc3ccccc23)c1	17.8	–	65.5	–
SMILES	Cycloheximide cs	FMDV inh	Shiga toxin inh	Sm TGR inh
Cc1cc(C(=O)CSc2ncn[nH]2)c(C)n1-c1cccc(S(=O)(=O)N2CCOCC2)c1	–	28.2µM	–	–
CCCCN(CC)c1nc(C)nc2c1c(C)c(C)n2-c1c(C)cc(C)cc1C	–	·	–	·
O=C1NC(=S)N/C1=C/C=C/c1ccccc1	43	–	–	–
O=C(NCCc1ccccc1)c1cc(Sc2cccc(Cl)c2)nc2ccccc12	·	–	·	–
COc1ccc(Nc2nc(C)nc(N)c2S(=O)(=O)c2ccccc2)cc1	·	–	·	–
CCOC(=O)c1cc(S(=O)(=O)Nc2cc(F)ccc2C)[nH]n1	·	–	·	–
CCc1ccc(OCCCSc2nc(-c3ccc(C(C)(C)C)cc3)nc3cc(=O)[nH]n23)cc1	·	–	·	–
Cc1occc1C(=O)N/N=C/C=C/c1ccccc1[N+](=O)[O-]	42	–	–	–
COc1ccccc1N(C)S(=O)(=O)c1ccc(C(=O)NCCc2ccc(F)cc2)cc1	–	–	–	–
O=C(N/N=C/c1cccc(O)c1)N/N=C/c1cccc(O)c1	28	–	55	–
Cc1ccc(SCC(=O)c2c(C)[nH]c3ccccc23)cc1	13	–	–	–
O=C([O-])c1ccc(-[n+]2c(-c3ccccc3)cc(-c3ccccc3)cc2-c2ccccc2)cc1	·	–	·	–
Cc1nonc1C(=O)N/N=C/c1cccc(O)c1	54	–	65	11µM
CC(=O)c1ccc(N2CCN(C(=O)c3cc4c(s3)CCCC4)CC2)cc1	18	–	71	–
O=C(NCCN1CCOCC1)c1sc2ccccc2c1Cl	23	–	–	–
C[C@@H]1CCC(=O)N(CC[C@H](Sc2ccccc2)c2ccccc2)CC1	10	–	–	–
COc1ccccc1N1CCN(S(=O)(=O)c2c(C)sc3ncn(CC(=O)Nc4ccc(C(C)C)cc4)c(=O)c23)CC1	·	–	·	–
COc1ccc(OC)c2c(N3CCN(C)CC3)cc(C(F)(F)F)nc12	–	–	–	–
CCOC(=O)c1c(C)oc2c1c1c(c3ccccc32)OCN(Cc2ccccn2)C1	35	–	89	0.35µM
O=C(Nc1ccc(Cl)cn1)c1ccc2[nH]c(=O)c(=O)[nH]c2c1	12	–	–	–
CCc1ccc(NC(=O)C(=O)NCC(c2cccnc2)N2CCOCC2)cc1 (stereo not given)	·	–	·	–
Cc1cccc(NC(=O)c2ccc(Cl)nc2)n1	–	–	–	–
CCCc1cc(N2CCN(c3ccccc3F)CC2)n2cnnc2n1	·	–	·	–
CCOC(=O)c1ccc(N2Cc3ccccc3C2=NC(=O)c2ccncc2)cc1	28.4	–	58.4	–
O=C(NCc1ccc(F)cc1)c1cnc(N2CCOCC2)c2ccccc12	·	?	·	–
SMILES	Cycloheximide cs	FMDV inh	Shiga toxin inh	Sm TGR inh
COc1ccc(OC)c(C(C)NC(=O)Cn2c(=O)cc(C)c3c(C)nn(-c4ccc(C)cc4)c32)c1 (stereo not given)	·	–	·	–
O=C(/C=C/c1ccc[nH]1)c1ccccc1	37	–	68	–
CC1CCN(c2oc(-c3cccs3)nc2S(=O)(=O)c2ccc(Cl)cc2)CC1	·	–	·	–
O=C(CNC(=O)c1cccs1)c1ccc(Br)cc1	39	–	109	–
c1ccc(CSc2nnc(NC3=NCCCCC3)s2)cc1	43.5	–	102.5	–
CC(C)c1ccc(O)c(NC(=O)c2ncn[nH]2)c1	–	–	–	–
CC(=O)Nc1ccc(NC(=O)c2cc(-c3cccs3)on2)cc1	·	–	·	–
CCCN(CCC)C(=O)Cn1c(SCc2cccc(F)c2)nc2cccnc21	·	–	·	–
COCC1CCN(C(=O)c2cc(COc3cncc(Cl)c3)on2)C1 (stereo not given)	–	–	–	–
COc1cc(-c2cc(C)c3c(OC)ccc(OC)c3n2)cc2c1OCCN(C(=O)Cn1nc(C)cc1C)C2	·	–	·	·
N/C(Cc1nc(-c2ccc(Cl)cc2)cs1)=N/O	41	–	40	–
O=C(c1ccco1)N1CCN(C2CC(=O)N(c3ccc(C(F)(F)F)cc3)C2=O)CC1 (stereo not given)	–	–	–	50.1µM
CCOc1sc2nc(C)n(CC(=O)Nc3cccc(C)c3)c(=O)c2c1C	·	–	·	–
Cn1cnc([N+](=O)[O-])c1NC(C)(C)C	–	–	–	–
